The nature of experiment [1]: RPL19A-GFP modulators, yeast TOR pathway, confirmation, cell-based, S. cerevisiae, flow cytometry, cherry picks, mother/daughter gates (AID 2270;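 active = GFP response below 50% of the DMSO control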). The note with it: S. cerevisiae RPL19A-GFP strain, 3 h, at 10 µM, stronger effect = lower value, 100 = same GFP as DMSO wells. (In general: In flow cytometry, cells or beads pass a laser one at a time.)
Experiment [2] in a line: LAP4-GFP expression modulators in yeast, confirmation, cell-based, cherry picks, flow cytometry, mother/daughter gates (AID 2271;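 active = GFP response above 150% of the DMSO control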;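 also: ratio of sample to DMSO plate mean so 100% equals DMSO level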). The conditions noted are these: S. cerevisiae LAP4-GFP strain, 3 h, at 10 µM, stronger effect = higher value.
A short description of experiment [3]: modulators of CIT2-GFP expression in yeast, confirmation, S. cerevisiae, GFP fusion, cherry picks, mother/daughter gates (AID 2274). The note with it: S. cerevisiae CIT2-GFP strain, flow cytometry, 3 h, at 10 µM, stronger effect = higher value.
A short description of experiment [4]: yeast TOR pathway RPL19A-GFP modulators, primary screen, cell-based, S. cerevisiae, multiplex flow cytometry (AID 1862; in the data active = percent of DMSO control GFP below about 86%;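 also: lower values mimic rapamycin by blocking the RPL19A rise seen in DMSO cells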). The note with it: S. cerevisiae RPL19A-GFP strain, flow cytometry fluorescence, 3 h; at 10 µM; stronger effect = lower value.
Experiment [5] is described as follows: modulators of CIT2-GFP expression in yeast, primary screen, S. cerevisiae, GFP fusion, multiplex flow cytometry (AID 1870;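 active = percent response above a set limit, the screen-wide mean plus 3 SD, cut at about 130% in these data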;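 also: barcoded CIT2-GFP strain pooled with four other GFP strains with rapamycin as positive control; median GFP fluorescence per well over plate mean of DMSO wells so 100% = DMSO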). The conditions noted are these: 3 h, at 10 µM, stronger effect = higher value.
A short description of experiment [6]: modulators of LAP4-GFP expression in yeast, primary screen, S. cerevisiae, multiplex flow cytometry (AID 1873;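 active = GFP signal, as percent of the solvent control, above the screen mean plus 3 SD, about 149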). The conditions noted are these: 3 h, at 10 µM, stronger effect = higher value.
Experiment [7] in a line: inhibitors of CD8+ T cell-vesicle binding, pilot screen, LFA-1/ICAM-1 modulator project, MLPCN validation set, flow cytometry (AID 2523). The conditions noted are these: 2C mouse CD8+ T cells, at 7 µM, stronger effect = lower value; double positive events: measured here: CD8+/vesicle+ event percentage.
The target of experiment [8] is Integrin beta-1 (Homo sapiens) + Integrin alpha-4 (Homo sapiens) (UniProt P13612+P05556). Put plainly: inhibition of HUTS-21 binding to VLA-4, pilot screen, VLA-4 allosteric modulator project, U937 cells, HUTS-21 mAb, flow cytometry, validation set (AID 2674;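 active = inhibition above 50%, about 3 SD of the validation set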;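 also: antibody binding induced by the VLA-4 ligand LDV present at three times its Kd; 0% = LDV ligand with antibody and no compound and 100% = antibody without LDV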). The conditions noted are these: HUTS-21 LIBS mAb binding, at 6.7 µM, stronger effect = higher value.
Experiment [9] in a line: superoxide lowering in aged yeast cells, pilot screen, validation compound set (AID 2706;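 active = superoxide response below 65% of plate, a cut near 3 SD across the whole screen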;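 also: yeast exposed to compound for one week at 30 degrees C before staining; 100% = mean of all compound wells on the same plate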). The conditions noted are these: S. cerevisiae aging, superoxide DHE fluorescence; at 10 µM; stronger effect = lower value.
Experiment [10] addresses Beta-adrenergic receptor kinase 1 (Homo sapiens) (UniProt P25098). Put plainly: GRK2 binders displacing RNA aptamer, biochemical, validation, human GRK2, bead flow cytometry (AID 488806;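 active = aptamer binding inhibition above 30%, about 3 SD of noise from non-fluorescent compounds; inactive = inhibition at or below 30%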). The note with it: bead-bound GRK2, FAM-aptamer displacement, at 10 µM, stronger effect = higher value.
For experiment [11], the target named is Beta-2 adrenergic receptor (Homo sapiens) (UniProt P07550). The experiment is described as follows: beta2AR agonists driving receptor internalization, pilot screen, cell-based, FAP fluorogen, flow cytometry, validation set (AID 504459;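 active = percent response above 42, roughly 3 SD of non-fluorescent test compounds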;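 also: agonist-driven loss of surface beta2AR via internalization measured by FAP dye flow cytometry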). The note with it: Am2.2-beta2AR cells, FAP surface receptor flow cytometry; at 10 µM; stronger effect = higher value.
In experiment [12] the target is AP-2 complex subunit beta (Homo sapiens) (UniProt P63010). Put plainly: inhibitors of arrestin peptide binding to AP2, pilot screen, biochemical, validation set, GST-AP2 beads, flow cytometry (AID 504541;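 active = inhibition above 54%, about 3 SD of non-fluorescent compounds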;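 also: AP2 carries R879A mutation and is captured from E. coli lysate; bead-bound FITC arrestin peptide fluorescence measuring arrestin peptide binding to AP2; 0% = DMSO wells and 100% = excess unlabeled arrestin peptide control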). The note with it: FITC arrestin peptide, at 10 µM, stronger effect = higher value.
A short description of experiment [13]: yeast V-ATPase proton transport modulators, S. cerevisiae, pHLuorin, HTS validation (AID 504600; in the data active = response above about 15%;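 also: plate controls were DMSO for no effect and reference compound for full effect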). The conditions noted are these: S. cerevisiae pHLuorin cytosolic pH, at 10 µM, stronger effect = higher value.
Experiment [14] relates to anti-desmoglein-3 scFv antibody binding to human DSG3. The experiment is described as follows: inhibitors of anti-DSG3 scFv binding to DSG3, pilot screen, biochemical, validation compound set, bead-based, flow cytometry (AID 588368;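 active = binding below the plate cutoff, the plate median minus 3 SD, with a reading above zero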;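 also: signal is the median channel fluorescence of bead-bound GFP antibody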). The conditions noted are these: Protein G beads, DSG3-Fc, scFv-GFP binding, at 10 µM, stronger effect = lower value.
Experiment [15] relates to Botulinum neurotoxin type F light chain protease (Clostridium botulinum). Put plainly: Botulinum neurotoxin type F light chain protease inhibition, multiplex microsphere flow cytometry, validation set (AID 588459; call rule not given here). The note with it: multiplex microsphere protease substrate cleavage assay, at 10 µM, stronger effect = higher value.
For experiment [16], the target named is Botulinum neurotoxin type A (Clostridium botulinum) (UniProt P0DPI0). Put plainly: BoNT/A light chain protease inhibitors, biochemical, multiplex microsphere flow cytometry, validation set (AID 588460; call rule not given here). The conditions noted are these: at 10 µM, stronger effect = higher value.
Experiment [17] concerns the target Lethal factor (Bacillus anthracis) (UniProt P15917). Put plainly: Lethal factor protease inhibitors, Bacillus anthracis, multiplex microsphere cleavage assay, validation set (AID 588461; call rule not given here). The conditions noted are these: flow cytometry, at 10 µM, stronger effect = higher value.
A short description of experiment [18]: inhibitors of fungal efflux pumps CDR1, CDR2, MDR1, pilot screen, validation compound set, multiplex, phenotypic (AID 588506;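 active = efflux inhibition above 0.42, the validation set average plus 4 SD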;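 also: Nile Red retained in cells so higher fluorescence means more efflux inhibition; 0 = negative control wells and 1 = enniatin B 25 µM full block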). The note with it: S. cerevisiae pump-expressing triplex, Nile Red efflux flow cytometry; at 10 µM; stronger effect = higher value.
Experiment [19] concerns the target ATP-binding cassette sub-family B member 6 (Homo sapiens) (UniProt Q9NP58). Put plainly: ABCB6 transporter inhibitors, pilot screen, K562-ABCB6 cells, flow cytometry, validation set (AID 588550;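 active = inhibition above the screen-wide mean plus 3 SD, about 51%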;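 also: 0% = DMSO wells and 100% = benzethonium chloride 70 µM positive control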). The note with it: K562-ABCB6 porphyrin accumulation, 1 h, at 10 µM, stronger effect = higher value.
A short description of experiment [20]: promoters of myeloid differentiation in arrested cells, primary screen, cell-based, GFP/MAC1 double positive, flow cytometry, validation set (AID 588685;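 active = differentiation response of at least 50%, scaled between solvent and reference control, from cells with both markers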;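 also: compound exposure lasts four days before antibody staining and flow analysis; 0% = DMSO wells and 100% = 5 µM fulvestrant positive control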). The note with it: ER-HoxA9 marrow cells, stronger effect = higher value.
[21] abbreviates: measured here: daughter cell gate.
Where [22] appears, read: measured here: mother cell gate.
The mark [23] stands for this setting: measured here: daughter cell gate response.
[24] abbreviates: measured here: mother cell gate response.

Records with an inconclusive call do not appear. Activity calls are given as the source filed them.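 The calls were made as follows, unless noted: active = GFP response above 150% of the DMSO level; inconclusive = fewer than 70 events counted for a yeast strain; inactive = the rest.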

For `O=c1[nH]c(=S)n(-c2ccccc2)c(O)c1/C=N/N1CCOCC1`, the GFP response vs DMSO in experiment [1] is 102% (inactive); in experiment [1] (setting [21]), 103%; in [1] (setting [22]), 102%. The GFP response relative to DMSO was 95.7% (inactive) in experiment [2], 97.5% in [2] (setting [23]) and 96.2% in experiment [2] (setting [24]). Further, the GFP response, % of DMSO in [3] is 100% (inactive); in [3] (setting [21]), 103%; in experiment [3] (setting [22]) it was 99.3%.
In the case of `CCN(CC)c1ccc(C=C2C(=O)NC(=S)NC2=O)cc1`, the GFP response vs DMSO in experiment [1] is 94.7% (inactive); in experiment [1] (setting [21]), 90.2%; in experiment [1] (setting [22]), 90%. The GFP response relative to DMSO in [2] was 128% (inactive); in experiment [2] (setting [23]), 116%; in [2] (setting [24]), 131%. The GFP response, % of DMSO in experiment [3] was 94.4% (inactive); in experiment [3] (setting [21]) it was 95.8%; in [3] (setting [22]), 84.8%.
Regarding `Cc1ccc(N2C(=O)NC(=O)/C(=C\c3cn(CC(=O)O)c4ccccc34)C2=O)cc1`, the GFP response vs DMSO in [1] was 100% (inactive); in experiment [1] (setting [21]), 100%; in experiment [1] (setting [22]), 101%. Besides, the GFP response relative to DMSO in [2] was 102% (inactive); in experiment [2] (setting [23]), 102%; in experiment [2] (setting [24]) it was 104%. Also, the GFP response, % of DMSO was 96.5% (inactive) in [3], 94.8% in experiment [3] (setting [21]) and 96.6% in [3] (setting [22]).
For `COc1cc(/C=C/C(=O)c2c(O)n(CCc3ccccc3)c(=O)[nH]c2=O)ccc1O`, the GFP response vs DMSO in [1] was 103% (inactive); in [1] (setting [21]), 104%; in experiment [1] (setting [22]), 103%. The GFP response relative to DMSO in experiment [2] is 90% (inactive); in experiment [2] (setting [23]) it was 90.4%; in experiment [2] (setting [24]), 88.9%. In addition, the figures for the GFP response, % of DMSO in experiment [3], in [3] (setting [21]) and in experiment [3] (setting [22]) were 115% (inactive), 114% and 112%, respectively.
As to `CCOC(=O)C(C)Oc1cc(C)cc2oc(=O)c3c(c12)CCCC3` (stereo not drawn), in [4], the percent of DMSO control GFP was 95.2% (inactive). The percent response of DMSO control in experiment [5] was 104% (inactive). Besides, in [6], the GFP response vs DMSO was 74.8% (inactive). The double positive events in experiment [7] worked out at 81.8%. Further, the inhibition in experiment [8] is 0.64% (inactive); in experiment [12] it was -3.6% (inactive); in experiment [15], -0.4% (inactive); in experiment [16] it was -1.5% (inactive); in experiment [17], 0.6% (inactive); in experiment [19], 12% (inactive). For the same molecule, the superoxide response (% of plate) in experiment [9] is 103% (inactive). Further, the aptamer binding inhibition in experiment [10] is 5% (inactive). Besides, the response in experiment [11] was 1.66% (inactive); in experiment [13], -8.97% (inactive). In experiment [14], the binding (% of control) is 97.6% (inactive). Besides, in experiment [18], the efflux inhibition (fraction of control) is -0.46 (inactive). Also, the differentiation response in experiment [20] is -9.01% (inactive).
In the case of `CCNC(=O)[C@H]1O[C@@H](n2cnc3c(N)ncnc32)[C@H](O)[C@@H]1O`, the percent of DMSO control GFP in [4] is 97% (inactive). Besides, in experiment [5], the percent response of DMSO control is 104% (inactive). For the same molecule, in [6], the GFP response vs DMSO was 88.6% (inactive). Further, the double positive events in experiment [7] is 48.3%. For the same molecule, the inhibition is 15.2% (inactive) in experiment [8]; 3.14% (inactive) in experiment [12]; -4.2% (inactive) in experiment [15]; 0% (inactive) in experiment [16]; 2.8% (inactive) in [17]; 11% (inactive) in experiment [19]. The superoxide response (% of plate) in experiment [9] was 111% (inactive). Also, the aptamer binding inhibition in [10] is 66% (active). The response is 0.15% (inactive) in experiment [11] and 0.72% (inactive) in experiment [13]. Also, the binding (% of control) in experiment [14] is 107% (inactive). Besides, in experiment [18], the efflux inhibition (fraction of control) is 0.37 (inactive). For the same molecule, the differentiation response in [20] was 5.73% (inactive).
Turning to `N#CC(C#N)=NNc1ccc(-n2ccc(C(F)(F)F)n2)cc1`, the GFP response vs DMSO was 98% (inactive) in experiment [1], 97.6% in experiment [1] (setting [21]) and 96.9% in experiment [1] (setting [22]). Besides, the GFP response relative to DMSO is 111% (inactive) in experiment [2] (100 means same as DMSO control); 104% in [2] (measured here: daughter cell gate response, 100 means same as DMSO control); 111% in experiment [2] (measured here: mother cell gate response, 100 means same as DMSO control). Moreover, the values for the GFP response, % of DMSO in experiment [3], in [3] (setting [21]) and in experiment [3] (setting [22]) were 97.2% (inactive), 97.6% and 97.1%, respectively.
On to `O=C1NC(=O)N(c2ccccc2)C(=O)/C1=C/c1ccc(Sc2ccccc2)o1`, for which the GFP response vs DMSO in [1] is 99.7% (inactive); in [1] (setting [21]), 98.5%; in [1] (setting [22]), 95.2%. Moreover, the GFP response relative to DMSO in experiment [2] is 177% (active); in experiment [2] (setting [23]), 135%; in experiment [2] (setting [24]), 170%. In addition, the GFP response, % of DMSO in experiment [3] is 89.2% (inactive); in experiment [3] (setting [21]), 98.3%; in [3] (setting [22]) it was 79.3%.

What is called inhibition is the relative decrease from the control value, in per cent.

The values above are taken from PubChem BioAssay.
